From PubChem BioAssay AID687014 (The Scripps Research Institute Molecular Screening Center, 2013)
The campaign covered roughly 370,000 compounds. About 6,800 (1.8%) were called active.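 Rule for the calls: active = activation above a cutoff set at the mean of all screened compounds plus 3 SD (cut at about 10% in these data); inactive = the rest.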 Many of the other results were omitted from the sample, so actives are more common in it than they were.

tested on: Nuclear hormone receptor DAF-12 (Heterodera glycines), GAL4 fusion; experiment: hgDAF-12 GAL4 fusion reporter activation – cell-based, luminescence, HEK293, UAS-luciferase, primary screen (AID 687014); details: HEK293 GAL4-hgDAF12 UAS-luciferase reporter, agonist luminescence; at 6.8 µM; hits give high values; normalized to butyrate control;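 note: 0% = DMSO wells and 100% = sodium butyrate wells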

| Structure (SMILES) | activation |
| --- | --- |
| Cc1nc(NC(=O)c2ccc3c(c2)OCCO3)ccc1Br | 7.16% (inactive) |
| O=C(CN(CC1CCCO1)C(=O)CNS(=O)(=O)c1ccc(F)cc1)NCc1ccco1 (stereo not given) | -0.11% (inactive) |
| CC(C)CNc1cccc2c1S(=O)(=O)N[C@H](CC(C)C)CO2 | 3.06% (inactive) |
| Nc1ccc(C(=O)Nc2ccccc2N)cc1 | 66.9% (active) |
| O=C(CSc1nnc(COc2ccccc2)n1Cc1ccco1)c1ccc2ccccc2c1 | -0.51% (inactive) |
| S=c1[nH]nc(/C=C/c2ccccc2)o1 | 4.59% (inactive) |
| O=c1c2c(nc3cc(-c4cccc(Cl)c4)[nH]n13)CCCC2 | 18.1% (active) |
| COC(=O)c1c(-c2ccc(OC)cc2)c2c(c3c4cc(OC)ccc4n(S(=O)(=O)c4ccc(F)cc4)c13)C(=O)N(C)C2 | -2.44% (inactive) |
| O=C(Nc1ccc(Cl)cn1)c1ccc2c(c1)OCCO2 | 18.1% (active) |
| O=C(CSC1CC(=O)N(CCc2ccccc2)C1=O)Nc1ccc(Cl)cc1 (stereo not given) | 3.22% (inactive) |
| Cn1cc(S(=O)(=O)NC(c2ccccc2)c2ccccc2)c(=O)n(C)c1=O | -1.46% (inactive) |
| O=C(CSc1nnc(-c2ccccn2)n1-c1ccccc1)Nc1ccc2cn[nH]c2c1 | 6.78% (inactive) |
| CS(=O)(=O)N1CCc2nc(-c3ccccc3)sc2C1 | 15.3% (active) |
| Cc1ccc(-n2c(C)cc(C(=O)CSc3nnc4ccccn34)c2C)cc1 | 11.6% (active) |
| Cc1cccc(NC(=S)NC(=O)c2ccc(Br)o2)c1 | 15.4% (active) |
| CCOC(=O)C1CCN(C(=O)C(C)(C)NC(=O)Nc2ccc(F)c(F)c2)CC1 | -0.28% (inactive) |
| Cc1cnc(C(=O)OCC(=O)N2CCc3ccccc32)cn1 | 1.4% (inactive) |
| O=C(CSc1nc2ccccc2c(=O)n1Cc1ccc(F)cc1)NCC1CCCO1 (stereo not given) | 0.43% (inactive) |
| CCOc1ccc(NC(=O)c2ccc(NC(=O)C3CCCO3)cc2)cc1 (stereo not given) | -1.61% (inactive) |
| CCC(c1nc2ccccc2[nH]1)n1c(=O)c(-c2cccs2)nc2ccccc21 (stereo not given) | 1.53% (inactive) |

| Structure (SMILES) | activation |
| --- | --- |
| Fc1cnc(N2CCOCC2)nc1NCc1ccccc1 | -0.76% (inactive) |
| CC(CO)N1CCS(=O)(=O)CC1 (stereo not given) | 0.38% (inactive) |
| NS(=O)(=O)c1ccc2nc(NC(=O)C3=COCCO3)sc2c1 | 12.8% (active) |
| CCN(CC)C(=O)CC[C@@H]1CC[C@]2(CCCN(S(=O)(=O)C3CCCCC3)C2)O1 | 0.45% (inactive) |
| O=C(CSc1nnc(-c2ccccc2)n1Cc1ccco1)Nc1ccccc1-c1ccccc1 | 0.11% (inactive) |
| CCOC(=O)c1ccc2c(c1)nc(SCC(=O)NC(C)C)n2CC | -0.22% (inactive) |
| CC(C)N1CCCCC(NC(=O)C(C)(C)C)C1=O (stereo not given) | 0.58% (inactive) |
| CCOc1ccc2nc(C(=O)N3CCCC(C)C3)sc2c1 (stereo not given) | 17.9% (active) |
| Nc1ncc(-c2cc3ccccc3oc2=O)s1 | 11.9% (active) |
| CC(C)=CCN1CCN(Cc2ccc(Oc3ncccn3)cc2)CC1CCO (stereo not given) | 3.6% (inactive) |
| N#Cc1c(N)nc2c(c1N)CC(C(F)(F)F)O2 (stereo not given) | 2.74% (inactive) |
| O=S(=O)(c1cccs1)N1CCCc2nc(-c3ccc(Br)cc3)ccc21 | -0.93% (inactive) |
| COc1ccc(-c2ccccc2C2Cc3nnccc3CN2C(=O)Nc2ccccc2)cc1 (stereo not given) | -0.36% (inactive) |
| O=C(NCCCn1ccnc1)c1cc(-c2ccccc2)on1 | 46% (active) |
| CN(CCc1ccccc1)c1ccc([N+](=O)[O-])cn1 | 2.43% (inactive) |
| CCOC(=O)[C@@]12CN(C(=O)OC(C)(C)C)CC=C1N(Cc1ccc(OC)cc1)C(=O)[C@H]2CC(=O)NCc1ccc(OC)c(OC)c1 | -0.18% (inactive) |
| C=CCOc1c2ccc(C(=O)N(CC)c3ccc(OC)cc3)cc2nn1C | -1.06% (inactive) |
| COc1ccc(-c2cc(-c3nnc(SCc4ccc([N+](=O)[O-])cc4)n3N)[nH]n2)cc1 | 3.72% (inactive) |
| N#Cc1ccc(C2N=C(c3ccccc3)NO2)cc1 (stereo not given) | 9.37% (inactive) |
| Cc1ccc(NC(=O)c2ccc(Cl)nc2)cc1S(=O)(=O)N1CCOCC1 | 3.09% (inactive) |

| Structure (SMILES) | activation |
| --- | --- |
| CC(C)(C)OC(=O)NCc1cc(F)ccc1/C=C/S(=O)(=O)NCCc1ccccc1 | 0.64% (inactive) |
| CC1CCN(C(=O)c2ncn3c2C(=O)N[C@@H](C)C3)CC1 | 0.1% (inactive) |
| Cc1ccc(NC(=O)C(=O)NCC2CCN(C(=O)c3cccc([N+](=O)[O-])c3)CC2)cc1 | 1.22% (inactive) |
| O=C(NS(=O)(=O)c1cccs1)[C@H]1O[C@@H](n2ccc(=O)[nH]c2=O)[C@H](O)[C@@H]1O | 1.66% (inactive) |
| C[C@H](CO)N1C[C@H](C)[C@@H](CN(C)C(=O)Nc2ccccc2F)OCc2cn(nn2)CCCC1=O | 4.8% (inactive) |
| COc1ccc(-n2c(C)nn(CC3CC3)c2=O)cc1 | -0.88% (inactive) |
| CCOC(=O)c1c(NC(=S)Nc2ccccc2)sc2c1CCN(C)C2 | -0.1% (inactive) |
| Cc1ccccc1Nc1nc(N)nc(CSc2nnc3ccccn23)n1 | -2.26% (inactive) |
| Cn1c(SCC(=O)NC2CCCCC2)nnc1-c1cc2ccccc2o1 | 4.2% (inactive) |
| O=C(CN1CCN(c2ccc(O)cc2)CC1)Nc1ccc(-c2ccccc2)cc1 | 0.81% (inactive) |
| CC(NCc1ccco1)C(=O)N1CCCCC1 (stereo not given) | 1.35% (inactive) |
| Cc1ccc(Nc2nc(-c3ccc(O)cc3O)cs2)nc1 | 11% (active) |
| CCOC(=O)/C=C/c1ccccc1O | 2.77% (inactive) |
| Nc1nonc1-n1nnc(C(=O)N/N=C/c2ccc(Cl)cc2)c1-c1ccc2c(c1)OCO2 | -0.85% (inactive) |
| COC(=O)[C@]1(Cc2ccccc2)NC=C(C(=O)c2ccccc2)[C@@H]1c1cccc(OC)c1 | 1.41% (inactive) |
| CC1CCCCC1NC(=O)Cn1c(=O)cnc2ccccc21 (stereo not given) | -0.26% (inactive) |
| COc1ccc(CCc2nc(-c3cccs3)no2)cc1 | 11.6% (active) |
| COc1ccccc1CCNS(=O)(=O)c1cc2c3c(c1)C(C)C(=O)N3CCC2 (stereo not given) | -1.65% (inactive) |
| Cc1ccc(S(=O)(=O)N2C[C@@H](C)[C@]3(C2)[C@H](O)[C@H](OC(=O)NCc2ccccc2)C[C@H]2C(=O)N(c4ccccc4)C(=O)[C@H]23)cc1 | -0.54% (inactive) |
| C[C@]12CCC(=O)C=C1C=CC1C2CC[C@@]2(C)C1CC[C@@]21CCC(=O)O1 (stereo not given in full) | -2.47% (inactive) |
